Only some compounds are listed: those with a hit (about 0.93% of all), similar ones and a draw of the others.
Coupling enz: counter-screen for Giardia aldolase inhibitors: coupling enzyme system | 290,000 compounds, 0.67% hits | activity change, negative = inhibition, % at 58.2 µM, hits read low | coupling enzyme system counterscreen, AmpLite Red fluorescence; in the data active = activity change below about -30%
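Compounds tested against the coupling enzymes alone at 57.5 uM final; readout was AmpLite Red fluorescence (525/598 nm) after 20 min at RT.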
GoLoco inh red: blocks human Gai1 binding to RGS12 GoLoco peptide, red readout; P63096; Gai1:RGS12 GoLoco peptide FP, rhodamine, 10 min; Potency, µM (titrated, usually from 61.6 µM), actives largely listed as inhibitors; 230,000 compounds, 0.44% hits; AID 880; active = well fitted inhibition curve with a large enough effect, not every such curve was filed as active; inactive = no such curve, though single readings can be large or run the other way; also: nearly all actives have a fitted effect of over 30% in size
TexasRed fluor: counter-screen for TRb-SRC2 inhibitors: fluorescence interference | AID 1479 | TRb/SRC2 Texas Red total fluorescence interference | 280,000 compounds, 0.29% hits | Potency, µM (titrated, usually from 106 µM); active = well fitted curve in either direction with a large enough effect; inconclusive = small, poorly fitted or top-dose-only effect
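Flags fluorescent or light-absorbing compounds by total fluorescence, S + 2P, at 555 nm excitation and 632 nm emission. Mixture: 20 nM Texas Red SRC2 peptide, 0.6 uM human TRb LBD, 1 uM T3, 5% DMSO; compound exposure 5 h at ambient temperature.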
TRb-SRC2 inh: TRbeta-SRC2 interaction inhibition. Potency, µM (doses to about 106 µM), hits mostly inhibitors. 280,000 compounds, 0.065% hits. TRbeta-SRC2 peptide binding, fluorescence polarization; receptor liganded with 1 µM T3. P10828. AID 1469; active = well fitted inhibition curve with a large enough effect; inconclusive = small, poorly fitted or top-dose-only effect, or effect the other way; also: nearly all actives have a fitted effect of over 50% in size
Target sequence (P10828 whole entry, looked up): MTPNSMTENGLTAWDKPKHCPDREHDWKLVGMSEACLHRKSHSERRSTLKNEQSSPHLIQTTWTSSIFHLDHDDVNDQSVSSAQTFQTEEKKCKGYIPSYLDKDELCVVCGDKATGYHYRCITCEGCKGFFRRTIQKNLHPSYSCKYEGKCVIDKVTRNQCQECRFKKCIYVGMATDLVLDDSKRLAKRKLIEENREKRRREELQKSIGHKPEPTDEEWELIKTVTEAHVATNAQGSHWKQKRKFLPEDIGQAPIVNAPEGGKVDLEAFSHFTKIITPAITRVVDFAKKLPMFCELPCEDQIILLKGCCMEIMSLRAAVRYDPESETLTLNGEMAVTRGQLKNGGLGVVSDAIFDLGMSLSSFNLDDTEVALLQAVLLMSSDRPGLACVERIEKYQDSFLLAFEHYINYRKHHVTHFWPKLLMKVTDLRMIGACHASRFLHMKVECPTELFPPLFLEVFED
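Binding of a 20-amino-acid Texas Red SRC2 peptide (20 nM) to TRb ligand-binding domain (0.6 uM) with agonist T3 at 1 uM was followed by fluorescence polarization after a 5 hr room-temperature incubation.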
Numbers stand for hits; - = inactive; ? = inconclusive; . = not tested or not shown; ! = not active in a repeat; [ ] = another dose, or the depositor's remark.

SMILES	Coupling enz	GoLoco inh red	TexasRed fluor	TRb-SRC2 inh
COc1cc(S(=O)(=O)NCCc2c(C)[nH]c3ccc(C)cc23)ccc1Br	.	.	-	-
COc1ccc(CCNCc2ccc3c(c2)n(C)c(=O)n3C)cc1OC	.	.	89.1µM[quencher]	-
CC/C=C1/OC(=O)c2ccccc21	.	-	-	-
Cc1cccc2cc(C#N)c(NCc3ccccc3)nc12	-44	-	-	-
Cn1c(=O)c2[nH]c(-c3ccccc3Cl)c(O)c2n(C)c1=O	-	2µM	-	-
CCCNC(=O)Nc1cc(OCC)c(N2CCOCC2)cc1OCC	-52.7	-	-	-
CC12CCC(C1)C(C)(C)C2=O (configuration not stated)	.	-	-	-
CCC(C)(C(=O)NC1CCCCC1)N(Cc1cccs1)C(=O)c1ccccn1 (configuration not stated)	-	-	-	-
CC(C)[C@@H](OCc1ccccc1)[C@H](C)/C=N\OC[C@@H](O)COCc1ccco1	-	.	-[11.2 µM]	-[11.2 µM]
FC(F)(F)c1nc2cc3nc4ccccc4[nH]c3cc2n1	-	16µM	-	?
Cc1cc(C)c[n+](C2=C([O-])c3ccccc3C(=O)/C2=N\S(=O)(=O)c2cccs2)c1	-	-	?	-
CCOC(=O)c1cnc2c(C)cc(C)cc2c1Nc1ccc(S(=O)(=O)Nc2ncccn2)cc1	-	-	35µM[quencher]	-
CCOC(=O)c1c(NC(=O)/C=C/c2ccc(OC)c(OC)c2)sc(C(C)=O)c1C	.	.	562µM[quencher]	-
COC(=O)N[C@H](c1ccccc1)C(C(C)=O)C(=O)OC (some centres not stated)	-	-	-	-
Cc1ccc(NC(=S)Nc2cccc3cnccc23)cc1C	-44	-	-	-
NS(=O)(=O)c1ccc(NC(=S)NC(=O)c2ccc(-c3ccccc3)cc2)cc1	-	-	0.32µM[quencher]	-
COC(=O)c1nn(-c2ccc(OC)cc2)c(=O)cc1NN	-43	-	-	?
COc1ccc(N2CCN(C(CNC(=O)C(=O)NCc3cccnc3)c3cccnc3)CC2)cc1 (configuration not stated)	.	.	56µM[quencher]	-
O=C(O)CCCCCCC(=O)O	.	.	-	-
Cc1ccc(C(=O)c2coc3c2C(=O)C(=O)c2ccccc2-3)cc1	-79	-	-	-
CCSc1ncc(Cl)c(C(=O)Nc2nc3ccc(Cl)cc3s2)n1	.	.	-	-
COC(=O)c1nn(-c2ccc(OC)cc2)c(=O)cc1Sc1ccc(C)cc1	-	-	-	-
CCNC(=O)Oc1ccc[nH]c1=O	-63	-	-	?
COC/C=C/C1=CC2=CC(=O)C(C)(OC(=O)CCc3ccccc3)C(=O)C2=CO1 (configuration not stated)	-	-	-	-
COc1ccc(NC(=O)CSc2c3c(nc4ccc(Cl)cc24)CCCC3)cc1Cl	.	.	-	-
SMILES	Coupling enz	GoLoco inh red	TexasRed fluor	TRb-SRC2 inh
CCCC[n+]1ccn(C2=C([O-])c3ccccc3C(=O)/C2=N\S(=O)(=O)c2ccccc2)c1	.	-	-	-
O=C1C2=C(c3ccccc31)[N+](=O)C1CCCCC1N2[O-] (configuration not stated)	-38	-	-	-
COc1cccc(OCC(=O)Nc2nnc3n2CCS3)c1	.	.	-	-
CCCCS(=O)(=O)N1CCc2nc(-c3ccc(OC)cc3C)c3c(c2C1)CO[C@@H](c1ccccc1)C3	-	-[14.2 µM]	-[11.2 µM]	-[11.2 µM]
CC(S)C(=O)NCC(=O)O (configuration not stated)	-	10µM	-	-
Cc1ccc(Cl)cc1NC(=O)CN1C(=O)C(C)(C)c2cc(S(=O)(=O)N3CCCCC3)ccc21	.	.	0.0045µM[quencher]	-
CSc1nn(Cc2ccc(Br)cc2)c(N(C(C)=O)C(C)=O)c1S(=O)(=O)c1ccccc1	.	.	-	-
CCOc1ccccc1C1C(C#N)=C(N)SC(N)=C1C#N	-31.3	-	-	-
CCc1nnc(NC(=O)c2ccc(OC)cc2OC)s1	-	-	-	-
Cc1c(CN2CCCCC2)c(O)n(CCCO)c(=O)c1C#N	-30	.	-	-
CCN(CC)c1ccc(NC(=O)COC(=O)C23CCC(=O)N2c2ccccc2S3)cc1 (configuration not stated)	-32.1	-	-	-
O=C(COc1ccccc1)NC(=S)Nc1cccc([N+](=O)[O-])c1	-	-	0.89µM[quencher]	?
C[n+]1ccc(/C=C/c2ccc(Br)cc2)cc1	-	20µM	-	-
COc1ccc(NC(=O)COC(=O)/C=C/C(=O)OCC(=O)Nc2ccc(OC)c(Cl)c2)cc1Cl	-	8.91µM	-	-
Cc1ccc(C)c(-n2c3nc(=O)[nH]c(=O)c-3cc3cc([N+](=O)[O-])ccc32)c1	-47.4	-	-	-
COC(=O)c1cnn(C(=O)c2ccccc2Br)c1N	-37	-	-	-
Cc1cc(/C=C/c2ccc3cc(N(C)C)ccc3[n+]2C)c(C)n1-c1ccccc1	-	-	40µM[fluorescent]	?
O=C(c1ccc(Cl)cc1)n1nc(-c2ccccc2)nc1NCc1ccco1	.	.	-	-
Cc1ccc(-c2nc(S(=O)(=O)c3ccc(Cl)cc3)c(N3CCCCC3)o2)cc1	.	.	-	-
CC1(C)CC(N2CCCC2)=CC(=[N+]2CCCC2)C1	-	2µM	-	-
c1cc2c3c(cccc3c1)C(N1CCOCC1)=N2	-51.4	-	-	-
CSc1nc2c(c(=O)[nH]1)C(c1cccc(F)c1F)CC(=O)N2 (configuration not stated)	.	.	-	-
ClC(Cl)Cl	.	16µM	-	-
Cc1ccc2oc(=O)c3c4cc(O)c(O)cc4oc3c2c1	-	-	-	-
CCC(=O)N1CCc2cc(Br)cc(S(=O)(=O)N3CCN(c4cccc(Cl)c4)CC3)c21	.	.	-	-
SMILES	Coupling enz	GoLoco inh red	TexasRed fluor	TRb-SRC2 inh
CC1=C(c2ccc(C)c(C)c2)S(=O)(=O)N=C1N1CCC(C(=O)N2CCCCC2)CC1	.	.	562µM[quencher]	-
O=C(Cc1cccc2ccccc12)N/N=C/c1ccc(Sc2cccc3cccnc23)o1	-	-	-	-
CCC(/C=C1\Sc2ccc(OC)cc2N1CCO)=C\c1sc2ccc(OC)cc2[n+]1CCO	-	-	50µM[fluorescent]	?
COc1ccc(NC(=O)C(c2ccccc2)c2ccccc2)cn1	-	-	-	-
COc1cccc2c1CCc1c-2nc2ccccc2c1C(=O)O	-32.8	.	.	.
CC(=O)OC1CC(OC(C)=O)[C@]2(C)C(CC(=O)[C@]3(C)C2CC[C@@]2(C)C(c4ccoc4)OC(=O)C4O[C@@]423)C1(C)C (some centres not stated)	-	22µM	-	-
CC1CCCCN1C(=O)Cn1c(SCC(=O)N(C)c2ccccc2)nc2ccccc21 (configuration not stated)	.	.	-	-
COc1ncc2nc(-c3cc(F)cc(F)c3)c(=O)n(CCC#N)c2n1	-	-	.	.

Source: PubChem BioAssay (National Center for Advancing Translational Sciences (NCATS))
